In PubChem BioAssay (NCATS):
Inconclusive results are not listed. Active and inactive are the calls of the source. Calls follow the shape of the dose curve; as a rule, active = well fitted cell-killing curve with a large enough effect; inconclusive = small, poorly fitted or top-dose-only effect, or effect the other way; inactive = no such curve, though single readings can be large or run the other way. Starred links: 1 amine or outer side, 2 acyl side, 3 side chain; linkers in the order of their positions; H or OH if unused. Positions of bridges follow the written chain, without caps; N, C: chain ends. Non-standard residues stand in square brackets, D forms with d. Residues, ends and D or L forms follow the SMILES beside them. Chains are numbered I, II in the order given. *: point of attachment. Actinocin(9to1) = Cc1c2oc3c(C)ccc(C(=O)[*:1])c3nc-2c(C(=O)[*:2])c(N)c1=O; NMeV = CN[CH](C(=O)O)C(C)C; Nva = CCC[C@H](N)C(=O)O; Cbz = O=C(OCc1ccccc1)*; Sar = CNCC(=O)O

Tests used:
[1] = Quantitative High-Throughput drug screen in 47 multiple myeloma cell lines against the NCATS MIPE library collection: FR4_PLB cell viability assay (AID 1918924; also: nearly all actives have a fitted effect of over 35% in size); details: FR4_PLB myeloma cells viability, CellTiter-Glo ATP, 48 h; series mostly up to 45.8 µM
How it was run: (§1)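 Relative luminescence from CellTiter-Glo served as the viability signal, referenced to DMSO-treated (100%) and cell-free medium (0%) controls. Treatment lasted 48 hours at 37C with 500 cells per well.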

[2] = Quantitative High-Throughput drug screen in 47 multiple myeloma cell lines against the NCATS MIPE library collection: Delta47_JCRB cell viability assay (AID 1918925; also: nearly all actives have a fitted effect of over 45% in size); details: Delta47 myeloma viability, CellTiter-Glo ATP, 48 h; series mostly up to 45.8 µM
How it was run: (§2)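 Myeloma cells (500 per well) were exposed to MIPE 4.0 compounds by pin transfer and incubated 48 hours at 37C, 5% CO2. Viability was read as ATP by CellTiter-Glo luminescence, normalised to DMSO (100%) and media-only (0%) wells.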

[3] = Quantitative High-Throughput drug screen in 47 multiple myeloma cell lines against the NCATS MIPE library collection: EJM_DSMZ cell viability assay (AID 1918926; also: nearly all actives have a fitted effect of over 30% in size); details: EJM myeloma cell viability, CellTiter-Glo ATP, 48 h; series mostly up to 45.8 µM
How it was run: as §2

[4] = Quantitative High-Throughput drug screen in 47 multiple myeloma cell lines against the NCATS MIPE library collection: ARP1_JJKsccF8 cell viability assay (AID 1918928; also: nearly all actives have a fitted effect of over 40% in size); details: ARP1 myeloma cells viability, CellTiter-Glo ATP, 48 h; series mostly up to 45.8 µM
How it was run: (§3)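 Cell viability inhibition in this qHTS is measured via ATP content (CellTiter-Glo) after 48 h drug exposure at 37 °C. Wells hold 500 cells; DMSO-treated wells define 100% and medium-only wells 0%.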

[5] = Quantitative High-Throughput drug screen in 47 multiple myeloma cell lines against the NCATS MIPE library collection: ARD_JJKsccE7 cell viability assay (AID 1918929); details: ARD myeloma cell line viability, CellTiter-Glo, 48 h; series mostly up to 45.8 µM
How it was run: as §2

[6] = Quantitative High-Throughput drug screen in 47 multiple myeloma cell lines against the NCATS MIPE library collection: KMM1_JCRB cell viability assay (AID 1918960); details: KMM1 myeloma viability, CellTiter-Glo ATP luminescence, 48 h; series mostly up to 45.8 µM; also: nearly all actives have a fitted effect of over 30% in size
How it was run: as §3

[7] = Quantitative High-Throughput drug screen in 47 multiple myeloma cell lines against the NCATS MIPE library collection: AMO1_DSMZ cell viability assay (AID 1918927; also: nearly all actives have a fitted effect of over 30% in size); details: AMO1 myeloma cells viability, CellTiter-Glo ATP luminescence, 48 h; series mostly up to 45.8 µM
How it was run: as §2

[8] = Quantitative High-Throughput drug screen in 47 multiple myeloma cell lines against the NCATS MIPE library collection: Karpas620_DSMZ cell viability assay (AID 1918959); details: Karpas620 myeloma viability, CellTiter-Glo ATP luminescence, 48 h; series mostly up to 45.8 µM; also: nearly all actives have a fitted effect of over 30% in size
How it was run: as §1

[9] = Quantitative High-Throughput drug screen in 47 multiple myeloma cell lines against the NCATS MIPE library collection: Karpas417_ECACC cell viability assay (AID 1918961); details: Karpas417 myeloma viability, CellTiter-Glo ATP luminescence, 48 h; viability (% of DMSO): at 45.8 µM (top of the series)
How it was run: as §1
Potency is read from the fitted curve at half-maximal effect.

Structure (SMILES)	Potency [1]	Potency [2]	Potency [3]	Potency [4]	Potency [5]	Potency [6]	Potency [7]	Potency [8]	Potency [9]
C=CC(=O)Nc1cccc(Nc2nc(NC3CCC(N(C)C)CC3)nc3c2ncn3C(C)C)c1 (stereo unspecified)	235 nM (active)	235 nM (active)	8.3 nM (active)	743 nM (active)	10.5 nM (active)	13.2 nM (active)			
N#CC(=Cc1ccc(O)c(O)c1)C(=O)NCc1ccccc1	5260 nM (active)	1660 nM (active)	14800 nM (active)				inactive	inactive	
CC(=O)C1=C(O)C=C2Oc3c(C(C)=O)c(O)c(C)c(O)c3C2(C)C1=O (stereo unspecified)	inactive	inactive	inactive	inactive					
O=C(O)C(=O)Nc1cccc(C2=NN=N[N]2)c1	inactive	inactive	inactive	inactive		inactive	inactive	inactive	inactive
Cc1ccc2nc(NCCN)c3ncc(C)n3c2c1	3320 nM (active)	5900 nM (active)	1480 nM (active)	8330 nM (active)	9350 nM (active)			11800 nM (active)	8330 nM (active)
O=C(c1ccc(F)cc1)N1CCC[C@H](c2nc(-c3ccc(F)cc3)no2)C1	inactive	inactive	inactive	inactive		inactive	inactive	inactive	inactive
O=C1NC(=O)[C@@H](c2cn3c4c(cccc24)CCC3)[C@H]1c1c[nH]c2ccccc12	74.3 nM (active)	235 nM (active)	20900 nM (active)				46.9 nM (active)	74.3 nM (active)	
CC(=O)OC[C@@H]1O[C@@H](n2ccc(=O)[nH]c2=O)[C@H](OC(C)=O)[C@H]1OC(C)=O	inactive	inactive	inactive	inactive	inactive	inactive		inactive	
O=[N+]([O-])c1cn2c(n1)OC[C@@H](OCc1ccc(OC(F)(F)F)cc1)C2	inactive	inactive	inactive	inactive	inactive			inactive	
C[C@H](O)[C@@H]1C(=O)N2C(C(=O)O)=C(S[C@@H]3CN[C@H](CNS(N)(=O)=O)C3)[C@@H](C)[C@@H]12	inactive	inactive	inactive	inactive	inactive	inactive		inactive	
Cn1cnc(=N)c2[nH]cnc21	148 nM (active)	132 nM (active)	526 nM (active)	118 nM (active)		132 nM (active)	83.3 nM (active)	296 nM (active)	
COc1cc(N2CCC(C(N)=O)CC2)ccc1Nc1nc(N)c(Cl)c(Nc2ccccc2S(=O)(=O)C(C)C)n1	14800 nM (active)	83.3 nM (active)	105 nM (active)	1320 nM (active)	59 nM (active)				
C[C@H](CCC(=O)O)[C@H]1CC[C@H]2[C@@H]3[C@H](O)C[C@@H]4C[C@H](O)CC[C@]4(C)[C@@H]3CC[C@]12C	inactive	inactive	inactive	inactive	inactive	inactive		inactive	
C[C@H]1C[C@H]2[C@@H]3CCC4=CC(=O)C=C[C@]4(C)[C@@H]3C(=O)C[C@]2(C)[C@@]1(O)C(=O)CO	inactive	inactive	inactive		inactive	inactive	inactive	inactive	inactive
Cc1c2oc3c(C)ccc(C(=O)NC4C(=O)NC(C(C)C)C(=O)N5CCCC5C(=O)N(C)CC(=O)N(C)C(C(C)C)C(=O)OC4C)c3nc-2c(C(=O)NC2C(=O)NC(C(C)C)C(=O)N3CCCC3C(=O)N(C)CC(=O)N(C)C(C(C)C)C(=O)OC2C)c(N)c1=O (stereo unspecified) (I: TVP[Sar][NMeV] / II: TVP[Sar][NMeV]; ester I:1-I:C, II:1-II:C; linker I:N-II:N via Actinocin(9to1); configuration not given here)	inactive	inactive	inactive	inactive		inactive	inactive	inactive	inactive
CC[C@H](CC[C@@H](C)[C@H]1CC[C@H]2[C@@H]3CC=C4C[C@@H](O)CC[C@]4(C)[C@@H]3CC[C@]12C)C(C)C	inactive	inactive	inactive	inactive	inactive	inactive		inactive	
CCC[C@@H](C=O)NC(=O)[C@H](CC(C)C)NC(=O)[C@H](CC(C)C)NC(=O)OCc1ccccc1 (Cbz-Leu-Leu-[Nva]-aldehyde)	833 nM (active)	332 nM (active)	1480 nM (active)		332 nM (active)	235 nM (active)	296 nM (active)	332 nM (active)	296 nM (active)
Cc1cnc(NC(=O)Nc2cc(Br)c(C)cc2OC[C@@H]2CNCCO2)cn1	590 nM (active)	5260 nM (active)	3720 nM (active)	13200 nM (active)	1180 nM (active)				

Structure (SMILES)	Potency [1]	Potency [2]	Potency [3]	Potency [4]	Potency [5]	Potency [6]	Potency [7]	Potency [8]	Potency [9]
CN(C)c1ccc(C(=O)NCCCCCCC(=O)NO)cc1	132 nM (active)	590 nM (active)	1870 nM (active)	743 nM (active)		105 nM (active)	235 nM (active)	743 nM (active)	132 nM (active)
COc1cc(OC)cc(-c2ccc3ncc4ccc(=O)n(-c5ccc(N6CCNCC6)c(C(F)(F)F)c5)c4c3c2)c1	4690 nM (active)	1480 nM (active)	5900 nM (active)	3320 nM (active)		2960 nM (active)	1180 nM (active)	4690 nM (active)	2350 nM (active)
O=C1c2cccc(O)c2C(=O)c2c(O)cc(CO)cc21	inactive	inactive	inactive		inactive		inactive	inactive	
O=C(CCCCCCC(=O)Nc1cccnc1)NO	2350 nM (active)	2960 nM (active)	7430 nM (active)	2350 nM (active)	3320 nM (active)	1660 nM (active)		7430 nM (active)	
CC(C)N1[N]C(=C2C=c3cc(O)ccc3=N2)c2c(N)ncnc21	296 nM (active)	264 nM (active)	3720 nM (active)	83.3 nM (active)		296 nM (active)	662 nM (active)	5900 nM (active)	33.2 nM (active)
C[C@H](NC(=O)Cc1cc(F)cc(F)c1)C(=O)N[C@H](C(=O)OC(C)(C)C)c1ccccc1	inactive	inactive	inactive	inactive		inactive	inactive	inactive	
CC(=O)O[C@H]1C[C@@H]2CC[C@H]3[C@H]4C[C@H]([N+]5(C)CCCCC5)[C@@H](OC(C)=O)[C@@]4(C)CC[C@@H]3[C@@]2(C)C[C@H]1[N+]1(C)CCCCC1	inactive	inactive	inactive	inactive	inactive	inactive		inactive	
N#CC(=C(N)Sc1ccc(N)cc1)c1ccccc1C(F)(F)F	inactive	5900 nM (active)	inactive	14800 nM (active)					
CCN(CC)CCNC(=O)c1c(C)[nH]c(C=C2C(=O)Nc3ccc(F)cc32)c1C	10800 nM (active)	1520 nM (active)	12100 nM (active)	4810 nM (active)	2150 nM (active)	3820 nM (active)		4810 nM (active)	136 nM (active)
CN(C)CCN1C(=O)c2cccc3cc(N)cc(c23)C1=O	23500 nM (active)	11800 nM (active)	23500 nM (active)	20900 nM (active)	29600 nM (active)	18700 nM (active)		26400 nM (active)	
CC(C)N(CC[C@H](c1ccccc1)c1cc(CO)ccc1O)C(C)C	inactive	inactive	inactive	inactive		inactive	inactive	inactive	inactive
CCOC(=O)[C@H](CCc1ccccc1)N[C@@H](C)C(=O)N1[C@@H](C(=O)O)C[C@H]2CCC[C@@H]21	18700 nM (active)	8330 nM (active)	20900 nM (active)	20900 nM (active)	9350 nM (active)	7430 nM (active)		8330 nM (active)	
CC(=O)OCC(=O)[C@@]12N=C(C)O[C@H]1C[C@H]1[C@@H]3CCC4=CC(=O)C=C[C@]4(C)[C@@H]3[C@@H](O)C[C@@]12C	inactive	inactive	inactive	inactive	1050 nM (active)			inactive	
O=S(=O)(O)CCSSCCS(=O)(=O)O	inactive	inactive	inactive	inactive	inactive	inactive		inactive	
Nc1ncn([C@@H]2O[C@H](CO)[C@@H](O)[C@@H]2O)c(=O)n1	4690 nM (active)	3320 nM (active)	13200 nM (active)	5260 nM (active)	2350 nM (active)	1180 nM (active)		4690 nM (active)	9350 nM (active)
C[C@H](NCc1ccc(OCc2cccc(F)c2)cc1)C(N)=O	16600 nM (active)	2090 nM (active)	9350 nM (active)	7430 nM (active)		6620 nM (active)	9350 nM (active)	3720 nM (active)	
CCCCCN=C(N)NN=Cc1c[nH]c2ccc(OC)cc12	2350 nM (active)	13200 nM (active)	13200 nM (active)		2960 nM (active)		1320 nM (active)		
